Structures are written as SMILES. Inconclusive results are not listed. Where a call stands in place of a potency, no number is given. The source made the active and inactive calls. Calls come from the whole dose curve; as a rule, active = well fitted cell-killing curve with a large enough effect; inconclusive = small, poorly fitted or top-dose-only effect, or effect the other way; inactive = flat fitted curve, though single readings scatter.

The first assay relates to Tov-21-G. Briefly: Primary qHTS to identify gynecologic anti-cancer compounds using libraries of approved drugs and bioactive compounds (AID 1345084). Note: nearly all actives have a fitted effect of over 55% in size. As to conditions: Gynecologic cancer cell panel viability, ATPlite luminescence, 48 h; series mostly up to 57.5 µM. Summed up:
(§1)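 Cells, 1,000 per well, were allowed to settle for 16 h at 37 C before compound addition. Five concentrations were tested for 48 h, and viability was read by ATPlite luminescence after 15 min at room temperature.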
(Quantitative high-throughput screening tests each substance at several concentrations.)
Turning to `CN(C)C(=N)N=C(N)N`, the Potency entry was “inactive”. Take `CC12CC3CC(C)(C1)CC(N)(C3)C2`: the Potency result is “inactive”. On the same count and under the same terms, the same measure for `Clc1ccc2c(c1)C(N1CCNCC1)=Nc1ccccc1O2`: “inactive”; for `CCOC(=O)Nc1ccc(NCc2ccc(F)cc2)nc1N`: “inactive”. With `NCCCCCC(=O)O`, the Potency entry was “inactive”.

As for `O=C(c1ccc(OCCN2CCCCC2)cc1)c1c(-c2ccc(O)cc2)sc2cc(O)ccc12`, the Potency entry was “inactive”. Turning to `C[C@H]1c2cccc(O)c2C(O)=C2C(=O)[C@]3(O)C(O)=C(C(N)=O)C(=O)[C@@H](N(C)C)[C@@H]3[C@@H](O)[C@@H]21`, the Potency result was “inactive”. As for `Cn1c(=O)c2c(ncn2C)n(C)c1=O`, the Potency result was “inactive”. Regarding `CS(=O)(=O)Nc1ccc([N+](=O)[O-])cc1Oc1ccccc1`, the Potency entry was “inactive”. On to `Cn1cnc2c1c(=O)[nH]c(=O)n2C`, for which the Potency result is “inactive”. Same read-out and setting: the value for `CC(C)C(=O)Nc1ccc([N+](=O)[O-])c(C(F)(F)F)c1` was “inactive”; that for `O=c1c(O)c(-c2ccc(O)c(O)c2)oc2cc(O)cc(O)c12` was “inactive”; that for `CN(C)c1nc(N(C)C)nc(N(C)C)n1` was “inactive”. In the case of `CC(C(=O)O)c1cccc(C(=O)c2ccccc2)c1` (stereo not given), the Potency result is “inactive”. Regarding `CCCNCC(O)COc1ccccc1C(=O)CCc1ccccc1` (stereo not given), the Potency entry was “inactive”. Same read-out and setting: the value for `Clc1ccc(C(c2ccccc2Cl)C(Cl)Cl)cc1` (stereo not given) was “inactive”; that for `Nc1ccn([C@H]2CC[C@@H](CO)O2)c(=O)n1` was “inactive”; that for `NS(=O)(=O)c1cc2c(cc1Cl)NCNS2(=O)=O` was “inactive”. Still for that read-out and setting: the value for `Nc1nc2c(ncn2COC(CO)CO)c(=O)[nH]1` was “inactive”; that for `NC(=O)NO` was “inactive”. Take `CC(C)NCC(O)COc1ccc(CCOCC2CC2)cc1` (stereo not given): the Potency entry was “inactive”.

For `COc1ccc(CCN(C)CCCC(C#N)(c2ccc(OC)c(OC)c2)C(C)C)cc1OC` (stereo not given), the Potency result is “inactive”. As to `C[C@@H]1CC(=O)NN=C1c1ccc(NN=C(C#N)C#N)cc1`, the Potency result was “inactive”. With `CS(=O)(=O)CCNCc1ccc(-c2ccc3ncnc(Nc4ccc(OCc5cccc(F)c5)c(Cl)c4)c3c2)o1`, the Potency result was “inactive”. For `COc1nc(C)nc(Cl)c1NC1=NCCN1`, the Potency result was “inactive”. On to `Cc1ccc(-c2cc(C(F)(F)F)nn2-c2ccc(S(N)(=O)=O)cc2)cc1`, for which the Potency entry is “inactive”. On the same count and under the same terms, the value for `O=C1N(c2ccccc2)c2ccccc2C1(Cc1ccncc1)Cc1ccncc1` was “inactive”; that for `CN1C(C(=O)Nc2ccccn2)=C(O)c2ccccc2S1(=O)=O` was “inactive”; that for `Cc1cnc(C(=O)NCCc2ccc(S(=O)(=O)NC(=O)NC3CCCCC3)cc2)cn1` was “inactive”. Consider `CCc1cccc2c3c([nH]c12)C(CC)(CC(=O)O)OCC3` (stereo not given), for which the Potency entry was “inactive”. Take `O=C1Cc2cc(CCN3CCN(c4nsc5ccccc45)CC3)c(Cl)cc2N1`: the Potency result was “inactive”.

Turning to `Cc1cn([C@H]2C=C[C@@H](CO)O2)c(=O)[nH]c1=O`, the Potency entry was “inactive”. As to `CC(C)(C)C(=O)Oc1ccc(S(=O)(=O)Nc2ccccc2C(=O)NCC(=O)O)cc1`, the Potency entry was “inactive”.

The test system of the next assay is Tov112D. The assay is described as above. As to conditions: Gynecologic cancer cell panel viability, ATPlite luminescence, 48 h; series mostly up to 57.5 µM. Summed up: as §1
Background: In ATP-based viability assays light output follows the ATP content of the culture.
Turning to `CN(C)C(=N)N=C(N)N`, the Potency entry was “inactive”. With `CC12CC3CC(C)(C1)CC(N)(C3)C2`, the Potency result is “inactive”. For `Clc1ccc2c(c1)C(N1CCNCC1)=Nc1ccccc1O2`, the Potency entry was “inactive”. Still for that read-out and setting: the value for `CCOC(=O)Nc1ccc(NCc2ccc(F)cc2)nc1N` was “inactive”; that for `NCCCCCC(=O)O` was “inactive”. The same measure, in the same setting: the value for `O=C(c1ccc(OCCN2CCCCC2)cc1)c1c(-c2ccc(O)cc2)sc2cc(O)ccc12` was “inactive”.

For `C[C@H]1c2cccc(O)c2C(O)=C2C(=O)[C@]3(O)C(O)=C(C(N)=O)C(=O)[C@@H](N(C)C)[C@@H]3[C@@H](O)[C@@H]21`, the Potency entry was “inactive”. As for `Cn1c(=O)c2c(ncn2C)n(C)c1=O`, the Potency entry is “inactive”. Consider `CS(=O)(=O)Nc1ccc([N+](=O)[O-])cc1Oc1ccccc1`, for which the Potency entry was “inactive”.

Turning to `Cn1cnc2c1c(=O)[nH]c(=O)n2C`, the Potency entry is “inactive”. `CC(C)C(=O)Nc1ccc([N+](=O)[O-])c(C(F)(F)F)c1`: the Potency result was “inactive”.

Regarding `CN(C)c1nc(N(C)C)nc(N(C)C)n1`, the Potency entry was “inactive”. Same read-out and setting: the same measure for `CC(C(=O)O)c1cccc(C(=O)c2ccccc2)c1` (stereo not given): “inactive”; for `CCCNCC(O)COc1ccccc1C(=O)CCc1ccccc1` (stereo not given): “inactive”. Consider `Clc1ccc(C(c2ccccc2Cl)C(Cl)Cl)cc1` (stereo not given), for which the Potency result is “inactive”. On the same count and under the same terms, the value for `Nc1ccn([C@H]2CC[C@@H](CO)O2)c(=O)n1` was “inactive”; that for `NS(=O)(=O)c1cc2c(cc1Cl)NCNS2(=O)=O` was “inactive”.

Regarding `Nc1nc2c(ncn2COC(CO)CO)c(=O)[nH]1`, the Potency result is “inactive”. Turning to `NC(=O)NO`, the Potency result was “inactive”. In the case of `CC(C)NCC(O)COc1ccc(CCOCC2CC2)cc1` (stereo not given), the Potency entry is “inactive”. Consider `COc1ccc(CCN(C)CCCC(C#N)(c2ccc(OC)c(OC)c2)C(C)C)cc1OC` (stereo not given), for which the Potency entry was “inactive”. With `C[C@@H]1CC(=O)NN=C1c1ccc(NN=C(C#N)C#N)cc1`, the Potency entry was “inactive”.

With `CS(=O)(=O)CCNCc1ccc(-c2ccc3ncnc(Nc4ccc(OCc5cccc(F)c5)c(Cl)c4)c3c2)o1`, the Potency result was “inactive”.

As to `COc1nc(C)nc(Cl)c1NC1=NCCN1`, the Potency entry is “inactive”.

Turning to `Cc1ccc(-c2cc(C(F)(F)F)nn2-c2ccc(S(N)(=O)=O)cc2)cc1`, the Potency result is “inactive”. On to `O=C1N(c2ccccc2)c2ccccc2C1(Cc1ccncc1)Cc1ccncc1`, for which the Potency result was “inactive”.

In the case of `CN1C(C(=O)Nc2ccccn2)=C(O)c2ccccc2S1(=O)=O`, the Potency result was “inactive”. Regarding `Cc1cnc(C(=O)NCCc2ccc(S(=O)(=O)NC(=O)NC3CCCCC3)cc2)cn1`, the Potency entry was “inactive”.

For `CCc1cccc2c3c([nH]c12)C(CC)(CC(=O)O)OCC3` (stereo not given), the Potency result is “inactive”.

For `O=C1Cc2cc(CCN3CCN(c4nsc5ccccc45)CC3)c(Cl)cc2N1`, the Potency entry was “inactive”.

Take `Cc1cn([C@H]2C=C[C@@H](CO)O2)c(=O)[nH]c1=O`: the Potency result is “inactive”. For the compound `CC(C)(C)C(=O)Oc1ccc(S(=O)(=O)Nc2ccccc2C(=O)NCC(=O)O)cc1`, the Potency result is “inactive”.

(Values after PubChem BioAssay (NCATS).)
